# Assay outcomes from PubChem.
# Most compounds without a hit are left out; they make up all but 9.5% or so of the library.
# NPSR antagonist – blocks cAMP signaling of the human neuropeptide S receptor; CHO-NPSR cells, cAMP TR-FRET, antagonist mode; Potency, µM (top dose mostly 38.3 µM), for inactives: at the top dose activity change, negative = inhibition, usual class: inhibitors; 1% of 220,000 active; AID 1461; further: nearly all actives have a fitted effect of over 50% in size
# Target sequence (Q6W5P4 whole entry, looked up): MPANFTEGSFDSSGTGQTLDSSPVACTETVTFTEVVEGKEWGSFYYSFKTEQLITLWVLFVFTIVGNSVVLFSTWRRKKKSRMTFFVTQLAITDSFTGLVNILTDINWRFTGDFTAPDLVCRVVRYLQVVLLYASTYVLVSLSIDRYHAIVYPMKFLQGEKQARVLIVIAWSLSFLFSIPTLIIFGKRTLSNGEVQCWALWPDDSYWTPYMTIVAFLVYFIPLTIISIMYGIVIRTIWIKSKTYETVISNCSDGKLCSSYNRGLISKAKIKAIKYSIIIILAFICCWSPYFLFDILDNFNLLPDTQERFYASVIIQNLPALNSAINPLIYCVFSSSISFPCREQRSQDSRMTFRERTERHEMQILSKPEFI
# Tau FP inhib – tau fibrillization inhibition (FP) | K18 P301L tau heparin fibrillization, Alexa594 FP, 6 h | Potency, µM (doses to about 57.7 µM), without a hit: top-dose activity, negative = inhibition, usual class: inhibitors | 0.39% of 280,000 active | AID 1468; further: nearly all actives have a fitted effect of over 55% in size
# Target sequence (P10636 561-689 P618L limits assumed): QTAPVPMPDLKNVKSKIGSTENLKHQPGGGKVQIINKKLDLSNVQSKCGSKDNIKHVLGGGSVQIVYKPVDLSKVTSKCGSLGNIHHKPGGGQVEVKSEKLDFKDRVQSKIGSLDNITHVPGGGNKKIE
#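 Quantitative HTS format: compounds meet 15 uM recombinant K18 P301L tau and Alexa 594-tau tracer in 100 mM sodium acetate pH 7; 20 uM heparin triggers fibrillization at 37 C over 6 hr; FP gives the signal.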
# Tau fibril ThT – tau fibrillization inhibition (ThT binding). P10636. recombinant tau K18 P301L, heparin-induced fibrillization, ThT fluorescence. Potency, µM (top dose mostly 57.4 µM), for inactives: top-dose activity, negative = inhibition, most hits filed as inhibitors. 2.1% of 270,000 active. AID 1460; further: nearly all actives have a fitted effect of over 55% in size
#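 Fibril formation assay: tau K18 P301L at 15 uM with trace Alexa 594 label, heparin inducer 20 uM, pH 7 sodium acetate buffer, 37 C for 6 hr; endpoint ThT signal.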
# HPGD inh – HPGD (human) dehydrogenase inhibition | purified HPGD, NADH fluorescence kinetic, PGE2 substrate | Potency, µM, inactives show top-dose activity change, negative = inhibition, most hits filed as inhibitors | 4.3% of 150,000 active; active means well fitted inhibition curve with a large enough effect, not every such curve was filed as active; inconclusive means small, poorly fitted or top-dose-only effect, or another doubt; inactive means no such curve, though single readings can be large or run the other way
# Target sequence (P15428 whole entry, looked up): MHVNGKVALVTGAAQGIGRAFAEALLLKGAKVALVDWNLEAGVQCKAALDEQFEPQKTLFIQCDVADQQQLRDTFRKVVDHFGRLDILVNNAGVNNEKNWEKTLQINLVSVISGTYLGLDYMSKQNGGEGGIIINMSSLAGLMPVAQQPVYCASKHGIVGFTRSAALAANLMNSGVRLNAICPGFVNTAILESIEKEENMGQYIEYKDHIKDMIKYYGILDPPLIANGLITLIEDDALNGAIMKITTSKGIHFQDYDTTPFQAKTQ
#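 20 nM HPGD preincubated 15 min at room temperature with compound in 50 mM Tris-HCl pH 8, 0.01% Tween 20. Started with 1 mM NAD+ and 30 uM prostaglandin E2; NADH fluorescence (360/450 nm) read 5 times over 30-s intervals, last minus first.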
# ALDH1A1 inh – blocks purified human ALDH1A1 activity; P00352; Purified ALDH1A1, NADH fluorescence, propionaldehyde substrate; Potency, µM (highest dose often 75.3 µM), without a hit: at the top dose activity, negative = inhibition, actives largely listed as inhibitors; 7.3% of 220,000 active; active means well fitted inhibition curve with a large enough effect, not every such curve was filed as active; inconclusive means small, poorly fitted or top-dose-only effect, or another doubt; inactive means no such curve, though single readings can be large or run the other way;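 further: plate controls were no enzyme wells and a reference inhibitor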
# Tau fluor counter – counter-screen for tau fibril formation inhibitors | tau K18 P301L (four-repeat tau fragment) Alexa594 fluorescence, heparin fibrillization | Potency, µM (doses to about 57.7 µM), for the others: at the top dose activity change, negative = decrease | 0.93% of 280,000 active; further: nearly all actives have a fitted effect of over 55% in size
#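 Human K18 P301L tau (15 uM unlabeled plus 0.24 uM Alexa 594-labeled, final) in 100 mM sodium acetate pH 7 was mixed with compound and 20 uM heparin and incubated 6 hr at 37 C.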
# An asterisk follows results filed as active; ? = inconclusive; · = no result shown; [ ] = remark or other dose. Unless noted, the call rests on the fitted dose curve; in most records, active means well fitted curve in the direction sought with a large enough effect; inconclusive means small, poorly fitted or top-dose-only effect, or another doubt; inactive means no such curve, though single readings can be large; an effect the other way counts as inactive or inconclusive. Unless noted, on the % scale 0 is the no-effect control and ±100 the full control effect; potency means the concentration at half of the fitted maximal effect.
SMILES,NPSR antagonist,Tau FP inhib,Tau fibril ThT,HPGD inh,ALDH1A1 inh,Tau fluor counter
CCn1ccnc1CN(C)Cc1cn[nH]c1-c1ccc(F)cc1F,8.5%,-0.5%,-2.4%,·,2.1%,6.1%
N#C/C(=C/c1ccc(N2CCCCCC2)o1)c1cccc(F)c1,6.31µM*,?,14.1µM*,25.1µM*,2µM*,?
O=C1c2ccccc2C(=O)C1c1nccc2ccccc12,-14.3%[46.1 µM],-8.2%,1.41µM*,1.6%,18.1%,-18.2%
CCC#CCOCC(=O)Nc1ccccc1,·,-3.5%,5.8%,-11.6%,?,-1.5%
CC1CCN(C(=O)CCc2nc3cc(S(=O)(=O)N(C)C)ccc3n2C)CC1,-2.4%[46.1 µM],6.7%,-0.3%,-6.7%,11.2µM*,1.5%
Cc1nn(-c2ccccc2)c(N)c1N=Nc1cccc(S(=O)(=O)N2CCOCC2)c1,-42.4%,5.7%,?,·,·,?
Cc1ccc(C)c(S(=O)(=O)NC(CCC(N)=O)C(=O)O)c1 (stereo unspecified),-0.3%[46.1 µM],-0.5%,0.1%,·,1.7%,4.9%
CN1CCN(c2nc(-c3ccccc3)nc(-c3ccc(F)cc3)c2C#N)CC1,-53.2%,-4.2%,-6.2%,·,0.3%,-16.7%
Oc1c(C(c2ccccc2Cl)N2CCC(O)CC2)sc2nc(-c3ccco3)nn12 (stereo unspecified),·,-8.8%,-5.6%,·,·,-5.2%
COC(=O)C1=C(C(=O)OC)C(c2ccccc2O)c2sc(=O)[nH]c2S1 (stereo unspecified),-11.8%,3.1%,25.1µM*,22.4µM*,?,-20.2%
O=C(CC1C(=O)NCCN1Cc1ccc(F)c(F)c1)NCCCn1ccnc1 (stereo unspecified),-16.2%,-4.4%,-9.3%,·,-9.7%,-3.5%
Cc1cc(C)n2nc(N)c(N=Nc3ccccc3)c2n1,26.1%,4.5%,14.1µM*,·,·,-13.1%
Cc1ccc(NC(=O)CSc2nc3ccc(NC(=O)c4cccc(Cl)c4)cc3s2)c(C)c1,·,?,9.8%,·,·,-21.6%
CCCOc1ccc(C(O)(CCC)CCN2CCCCC2)cc1 (stereo unspecified),20.0%[46.1 µM],7.3%,-2.9%,-10.0%,25.1µM*,8.8%
CCc1cccc(-n2nnc(-c3nc(-c4cccs4)no3)c2N)c1,·,-15.9%,0.2%,·,·,-0.2%
NNC(=O)c1nnn(-c2nonc2N)c1-c1cccs1,4.4%[46.1 µM],0.3%,-1.6%,-6.5%,11.2µM*,-1.3%
FC(F)(F)c1cc(-c2ccco2)nc2ncnn12,5.3%,3.0%,3.6%,?,?,6.6%
CN(Cc1ccccc1)CC(O)COc1ccc(CNCCOc2cccnc2)cc1 (stereo unspecified),-15.5%,0.1%,10.7%,·,7.2%,1.7%
CCOC(=O)CC1=C(C(=O)OCC)C(c2ccc(C)o2)C(C#N)=C(N)O1 (stereo unspecified),4.2%[46.1 µM],7.8%,-0.9%,-11.9%,9.6%,11.5%
COc1ccc(Cn2c(CO)cnc2SCc2cccc(C)c2)cc1,·,1.0%,-11.1%,·,·,-4.0%
Cc1sc(NC(=O)c2ccc(F)cc2)c(CN2CCCCCC2)c1C,-21.3%,4.0%,-13.2%,-25.0%,10µM*,-8.9%
CCC(=O)NC(=S)Nc1cccc(C(C)=O)c1,-4.7%[46.1 µM],-5.0%,-6.7%,-15.5%,7.7%,-2.5%
Cc1ccc(C)c(N2CCN(C(=O)Cn3cnc4sc(C)c(S(=O)(=O)N5CCN(c6ncccn6)CC5)c4c3=O)CC2)c1,·,-1.7%,-13.0%,·,·,-19.0%
CC1Cc2ccccc2N1C(=O)CNc1cccc(S(=O)(=O)N2CCCC2)c1 (stereo unspecified),-14.5%,-0.7%,-9.9%,·,20µM*,-6.3%
Cc1ccc(S(=O)(=O)Nc2ccc(O)c(C(=O)O)c2)c(C)c1,·,·,·,-8.9%,?,·
SMILES,NPSR antagonist,Tau FP inhib,Tau fibril ThT,HPGD inh,ALDH1A1 inh,Tau fluor counter
CCN(CC)C(=O)Cn1c(=O)n(Cc2ccc(C(=O)NCc3ccccc3Cl)cc2)c(=O)c2ccccc21,·,-1.5%,0.1%,·,·,-12.2%
COC(=O)[C@@H](N)CS,13.0%,?,14.1µM*,-12.0%,3.16µM*,-28.0%
Cc1cc(-c2n[nH]c(=S)n2/N=C/c2ccc(Cl)c([N+](=O)[O-])c2)n[nH]1,-19.3%,5.3%,?,7.94µM*,14.1µM*,-22.7%
Cn1nnc(NC(=S)NC(=O)c2ccc(-c3ccc(Br)cc3)o2)n1,-24.9%,-2.5%,?,·,7.94µM*,-9.7%
COC(=O)c1ccccc1NC(=O)c1cn2c3c(ccc(Cl)c3c1=O)OC(C)C2 (stereo unspecified),·,-7.3%,-4.6%,·,·,-5.5%
COC(=O)c1ccc(NC(=O)Nc2ccc(F)c(Cl)c2)cc1,-13.1%[46.1 µM],15.8µM*,?,-6.8%,5.1%,?
C/C(=N/N=C/c1ccc(N(C)C)cc1)c1ccccc1,0.3%,2.4%,8.91µM*,-15.5%,25.1µM*,?
O=C(c1ccc(Cl)cc1)N1CCN(c2cc(=O)[nH]nc2-c2ccccc2)CC1,-12.2%[46.1 µM],4.0%,-8.3%,0.7%,-9.7%,-1.0%
CC(C)CN(C#N)c1nc(N2CCOCC2)nc(N2CCOCC2)n1,?,-4.2%,-12.2%,-11.3%,7.94µM*,-14.1%
C=C1c2ccccc2O[C@H](C(=O)OCC)[C@@H]1CCC(C)C (tested in a mixture with another compound),·,4.9%[81.3 µM],?,-10.9%,31.6µM*,-22.3%[81.3 µM]
c1cncc(-c2cc(NCc3cccs3)ncn2)c1,·,·,·,·,-11.4%,·
N#CCC(=O)Nc1ccc(C(=O)OCC(=O)Nc2cccc(C(F)(F)F)c2)cc1,-5.2%,?,-7.9%,·,11.8%,?
COc1ccc(CNC(=O)c2ccc(C)o2)cc1,-1.7%[46.1 µM],-2.9%,7.0%,3.55µM*,-9.3%,0.5%
COc1ccc(NC(=O)CCS(=O)(=O)c2nc(-c3cccs3)cc(C(F)(F)F)n2)cc1OC,·,-1.8%,-15.5%,·,·,-8.3%
O=C(c1cccc(-c2ccc(O)cc2)c1)N1CCOCC1,-12.3%[46.1 µM],-2.5%,-6.3%,15.8µM*,-5.2%,-6.5%
O=C(/N=C1\NC(=O)C(F)(C(F)(F)F)S1)NC1CCCCC1 (stereo unspecified),-15.4%[46.1 µM],?,25.1µM*,7.94µM*,7.08µM*,-15.6%
COc1cccc([C@@H]2Oc3ccc(Br)cc3C[C@H]2OC(=O)NS(=O)(=O)c2ccc(C)cc2)c1,·,?,-8.6%,-19.9%,-9.2%,-24.3%
Cc1ccccc1C(=O)NC(=S)NCCc1ccccc1,-20.7%,-1.3%,-14.3%,-7.4%,11.2µM*,-14.6%
COc1ccc2cc(C(=O)NCc3ccccc3)c(=Nc3ccc(C(=O)O)cc3)oc2c1,-51.2%,8.6%,?,·,?,10.3%
